About 330 (14%) of roughly 2,300 compounds showed activity.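 Rule for the calls: active = median modified Z-score above 1.96; inactive = 1.96 or below.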 Not all results are given here.
These compounds were tested on HepG2 Srxn1-GFP reporter cells (+30 nM CDDO-Me) (assay: Srxn1-GFP intensity median modified Z-score relative to plate median; higher = stronger NRF2 / oxidative stress reporter activation, active = hit call of the paper). Conditions: 10 µM; exposure time: 24h.
Outline: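 HepG2 Srxn1-GFP BAC reporter cells were seeded at 20,000 per well in 96-well plates and co-exposed for 24 h to compound at 10 μM and an NRF2 activator at 30 nM, with DMSO at ≤0.1%, in three replicate plates. Cells were fixed with formaldehyde, stained with Hoechst and imaged by confocal microscopy, and cytoplasmic GFP was measured per cell, with images holding under 100 cells discarded. The reported value is the median over replicates of each plate's modified Z-score of GFP intensity. For this score, scaling used 1.4826 × median absolute deviation.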

Srxn1-GFP intensity median modified Z-score, active:
CC(=O)O[C@]1(C)CC[C@@]23CC1C(C)(C)[C@@H]2CC[C@H]3C [euspeclibcmpd1510] 3.58
COc1ccc2c(c1)OCc1c-2oc2cc(OC)ccc12 [euspeclibcmpd1708] 13.6
COc1ccc2c(c1)C(=O)/C(=C\c1ccc(OC)c(O)c1)CO2 3.46
CN(C)c1ccc2nc3ccc(N(C)C)cc3[s+]c2c1 [euspeclibcmpd789] 9.06
Clc1ccc(C(Cn2ccnc2)OCc2ccsc2Cl)c(Cl)c1 (stereo not drawn) [euspeclibcmpd1174] 15.7
CCOC(=O)C(CCc1ccccc1)NC(C)C(=O)N1C(C(=O)O)CC2CCCCC21 (stereo not drawn) [euspeclibcmpd732] 9.5
CC1=CC(=O)C2C(C)(C)CCC[C@]2(C)[C@@]1(O)CCc1ccoc1 (stereo partly drawn) [euspeclibcmpd1719] 17.2
CCc1oc2ccccc2c1C(=O)c1cc(Br)c(O)c(Br)c1 [euspeclibcmpd888] 2.7
COc1ccc2c(c1)OCC(Cc1ccc(OC)c(OC)c1)C2=O (stereo not drawn) [euspeclibcmpd1645] 15.4
CC(=O)O[C@@H]1CC2C(C)(C)C(=O)C3OC3[C@]2(C)C2CC[C@@]3(C)[C@H](c4ccoc4)OC(=O)C4OC43[C@@]21C (stereo partly drawn) [euspeclibcmpd1644] 5.41
Cc1ccc(NC(=O)c2ccc(CN3CCN(C)CC3)cc2)cc1N=c1nc(-c2cccnc2)cc[nH]1 [euspeclibcmpd1311] 4.53
NCCCCS(=O)(=O)O 10.1
O=C1CC(=O)c2c(c(O)c3ccccc3c2O)C1=O [euspeclibcmpd1727] 8.98

Srxn1-GFP intensity median modified Z-score, inactive:
CCOc1ccc(S(=O)(=O)O)c2cccnc12 [euspeclibcmpd2064] 0.0425
CS(=O)(=O)c1ccc(N)cc1 0.342
CCc1ccc2c(O)c3c(O)c4c(c(O)c3cc2c1C(=O)OC)C(=O)C=CC4=O [euspeclibcmpd1950] 1.63
C=C1C[C@]23C[C@@]1(O)CC[C@H]2[C@@]12C=C[C@H](O)[C@@](C)(C(=O)O1)[C@H]2C3C(=O)O (stereo partly drawn) [euspeclibcmpd1408] 0.616
N=c1[nH]c(=O)c2nc(CNc3ccc(C(=O)NC(CCC(=O)O)C(=O)O)cc3)cnc2[nH]1 (stereo not drawn) [euspeclibcmpd579] 0.101
C[N+](C)(C)CCCCCC[N+](C)(C)C [euspeclibcmpd1134] -0.198
COc1ccc(SCC(=O)c2ccc(O)cc2O)cc1 1.51
CCc1cn(C2OCC(O)C2CO)c(=O)[nH]c1=O (stereo not drawn) [euspeclibcmpd543] -0.196
CC(C)(C)OC(=O)N1[C@H](CNCC(=O)NCC2CC2)COC1(C)C 0.298
CC(C(=O)O)c1ccc2c(c1)[nH]c1ccc(Cl)cc12 (stereo not drawn) [euspeclibcmpd425] 0.027
O=C1[O][Bi]([OH])[O]c2ccccc21 [euspeclibcmpd2458] 0.155
Cc1cc2nc3c(=O)[nH]c(=O)nc-3n(C[C@@H](O)[C@@H](O)[C@@H](O)COP(=O)(O)O)c2cc1C [euspeclibcmpd2323] -0.0697
COc1ccc(/C=C/C(=O)c2ccc(O)cc2O)cc1 [euspeclibcmpd1445] 1.77
CCCCc1nc(Cl)c(CO)n1Cc1ccc(-c2ccccc2-c2nn[nH]n2)cc1 [euspeclibcmpd678] -0.235
c1ccc2[nH]c(-c3cscn3)nc2c1 [euspeclibcmpd291] -0.321
O=C1O[C@H](C(O)CO)C(O)=C1O (stereo partly drawn) [euspeclibcmpd2046] -0.841
CO[C@@]1(NC(=O)CSCC#N)C(=O)N2C(C(=O)O)=C(CSc3nnnn3C)CSC21 (stereo partly drawn) [euspeclibcmpd2252] 1.04
CCCCCCCCCCCCCCCC(=O)O[C@@H]1[C@@H](O)[C@@H](O)[C@H]([C@H](NC(=O)C2C[C@@H](CCC)CN2C)[C@H](C)Cl)O[C@@H]1SC (stereo partly drawn) [euspeclibcmpd1310] 0.0886
COc1ccc2c(C)cc(=O)oc2c1 [euspeclibcmpd1528] -0.287
O=c1n(CCCN2CCN(c3cccc(Cl)c3)CC2)nc2ccccn12 [euspeclibcmpd533] 0
COC(=O)[C@@]1(C)CCC[C@]2(C)c3ccc(O)c(C(C)C)c3CCC12 (stereo partly drawn) [euspeclibcmpd1676] 1.46
Cn1nnnc1SC=C1CSC2C(NC(=O)C(OC=O)c3ccccc3)C(=O)N2C1C(=O)O (stereo not drawn) [euspeclibcmpd2340] 0.482
Clc1cnc(N/N=C/c2sc(N3CCCCC3)nc2-c2cccs2)c(Cl)c1 0.529
CCC(=O)OCC(=O)C1(OC(=O)CC)C(C)CC2C3C(Cl)C=C4CC(=O)C=CC4(C)C3C(O)CC21C (stereo not drawn) [euspeclibcmpd1830] -0.727
NC(=O)C1CCCN(Cc2cccc(CNc3ncc(F)cn3)c2)C1 (stereo not drawn) 1.1
O=c1c(O)cc2c(O)oc3c(=O)c(O)cc4c(O)oc1c2c43 [euspeclibcmpd1077] 0.204
Cc1c(NC(=O)CCc2cccnc2)c(=O)n(-c2ccccc2)n1C 1.03
CCCc1cc(C(N)=S)ccn1 [euspeclibcmpd1165] -0.267
CCCC1O[C@@H]2CC3C4CC=C5CC(=O)C=CC5(C)C4[C@@H](O)CC3(C)[C@]2(C(=O)CO)O1 (stereo partly drawn) [euspeclibcmpd352] -0.649
O[C@@H]1[C@H](O)CO[C@H]1O [euspeclibcmpd1668] -0.319
COc1cc(OC)c2c(c1Cl)OC1(C(=O)CC(=O)CC1C)C2=O (stereo not drawn) [euspeclibcmpd1388] -0.00204
CCCCNc1ccc(C(=O)OCCN(C)C)cc1 [euspeclibcmpd287] -0.0522
COCCN(Cc1ccccn1)C(=O)C1CCN(C)C(=O)C1 (stereo not drawn) 0.317
Cn1c(O)cc(-c2ccccc2)c1O [euspeclibcmpd796] -0.502
OC[C@H](O)C(O)[C@@H](O)CO [euspeclibcmpd2128] -0.222
O=C(NC(Cc1cc(=O)[nH]c2ccccc12)C(=O)O)c1ccc(Cl)cc1 (stereo not drawn) [euspeclibcmpd1178] 0.0863
Cc1ccsc1C=CC1=NCCCN1C [euspeclibcmpd638] 0.449
COc1ccc(C(=O)NCc2ccc(CN(C)C)cc2)cc1OC 0.376
CC(C)CCCC(C)C1CCC2C3CC(=O)C4C[C@@H](O)CC[C@]4(C)C3CC[C@]12C (stereo partly drawn) [euspeclibcmpd2198] -0.502
O=C(C=Cc1ccc(O)c(O)c1)OC(Cc1ccc(O)c(O)c1)C(=O)O (stereo not drawn) [euspeclibcmpd2083] -0.529
CC1=c2c(C)c(O)c(C(=O)O)c(O)c2=CO[C@@H]1C [euspeclibcmpd1555] 1.14
CCC(=O)O[C@]1(C(=O)CCl)[C@@H](C)CC2C3CC=C4CC(=O)C=C[C@]4(C)[C@@]3(F)[C@@H](O)C[C@@]21C (stereo partly drawn) [euspeclibcmpd633] 0.492
C=CC[C@]1(O)CCC2C3=C(C=C[C@@]21C)C1=C(CC3)CC(=O)CC1 (stereo partly drawn) [euspeclibcmpd848] 0.704
CCCCOc1ccc(CC(O)=NO)cc1 [euspeclibcmpd1071] 1.55
C[C@]12C=CC(=O)CC1=CCC1C2C(=O)C[C@@]2(C)C1CC[C@]2(O)C(=O)CO (stereo partly drawn) [euspeclibcmpd243] -0.188
CN[C@@H]1[C@H](OC2[C@H](O[C@H]3[C@H](O)[C@@H](O)[C@H](N=C(N)N)[C@@H](O)[C@@H]3N=C(N)N)O[C@@H](C)[C@]2(O)C=O)O[C@@H](CO)[C@H](O)[C@H]1O (stereo partly drawn) [euspeclibcmpd270] -0.445
O=c1c(-c2ccc(Br)cc2)coc2cc(O)ccc12 0.373
C=CC(C)(O)CCC=C(C)CCC=C(C)C (stereo not drawn) [euspeclibcmpd2017] -0.108
CC(C)(O)[C@@H]1CC[C@](C)([C@H]2[C@@H](O)C[C@@]3(C)C4C[C@H](O[C@@H]5O[C@H](CO)[C@@H](O)[C@H](O)[C@H]5O)C5C(C)(C)[C@@H](O[C@@H]6OC[C@@H](O)[C@H](O)[C@H]6O)CC[C@@]56C[C@@]46CC[C@]23C)O1 (stereo partly drawn) [euspeclibcmpd1691] -0.304
O=C(O)CCC(=O)OC[C@@H](NC(=O)C(Cl)Cl)[C@H](O)c1ccc([N+](=O)[O-])cc1 [euspeclibcmpd2230] -0.0902
